From the supplement of paper PMC11732987, “Enantioselective OTUD7B fragment discovery through chemoproteomics screening and high-throughput optimisation” (Communications Chemistry, 2025)

What was measured:
Experiment in all cases: log2 ratio of Biotin-Ahx-Ub-VS probe labelling (fragment/DMSO); higher = less target engagement (more negative = stronger competition), active = hit call of the paper (q ≤ 0.05, log2 ratio ≤ -1)
Conditions in all cases: compound concentration: 200 uM; treatment time: 3 h
USP34 = USP34 (UniProt Q70CQ2)
Sequence of USP34 (Q70CQ2 whole entry, the tested form may be a part): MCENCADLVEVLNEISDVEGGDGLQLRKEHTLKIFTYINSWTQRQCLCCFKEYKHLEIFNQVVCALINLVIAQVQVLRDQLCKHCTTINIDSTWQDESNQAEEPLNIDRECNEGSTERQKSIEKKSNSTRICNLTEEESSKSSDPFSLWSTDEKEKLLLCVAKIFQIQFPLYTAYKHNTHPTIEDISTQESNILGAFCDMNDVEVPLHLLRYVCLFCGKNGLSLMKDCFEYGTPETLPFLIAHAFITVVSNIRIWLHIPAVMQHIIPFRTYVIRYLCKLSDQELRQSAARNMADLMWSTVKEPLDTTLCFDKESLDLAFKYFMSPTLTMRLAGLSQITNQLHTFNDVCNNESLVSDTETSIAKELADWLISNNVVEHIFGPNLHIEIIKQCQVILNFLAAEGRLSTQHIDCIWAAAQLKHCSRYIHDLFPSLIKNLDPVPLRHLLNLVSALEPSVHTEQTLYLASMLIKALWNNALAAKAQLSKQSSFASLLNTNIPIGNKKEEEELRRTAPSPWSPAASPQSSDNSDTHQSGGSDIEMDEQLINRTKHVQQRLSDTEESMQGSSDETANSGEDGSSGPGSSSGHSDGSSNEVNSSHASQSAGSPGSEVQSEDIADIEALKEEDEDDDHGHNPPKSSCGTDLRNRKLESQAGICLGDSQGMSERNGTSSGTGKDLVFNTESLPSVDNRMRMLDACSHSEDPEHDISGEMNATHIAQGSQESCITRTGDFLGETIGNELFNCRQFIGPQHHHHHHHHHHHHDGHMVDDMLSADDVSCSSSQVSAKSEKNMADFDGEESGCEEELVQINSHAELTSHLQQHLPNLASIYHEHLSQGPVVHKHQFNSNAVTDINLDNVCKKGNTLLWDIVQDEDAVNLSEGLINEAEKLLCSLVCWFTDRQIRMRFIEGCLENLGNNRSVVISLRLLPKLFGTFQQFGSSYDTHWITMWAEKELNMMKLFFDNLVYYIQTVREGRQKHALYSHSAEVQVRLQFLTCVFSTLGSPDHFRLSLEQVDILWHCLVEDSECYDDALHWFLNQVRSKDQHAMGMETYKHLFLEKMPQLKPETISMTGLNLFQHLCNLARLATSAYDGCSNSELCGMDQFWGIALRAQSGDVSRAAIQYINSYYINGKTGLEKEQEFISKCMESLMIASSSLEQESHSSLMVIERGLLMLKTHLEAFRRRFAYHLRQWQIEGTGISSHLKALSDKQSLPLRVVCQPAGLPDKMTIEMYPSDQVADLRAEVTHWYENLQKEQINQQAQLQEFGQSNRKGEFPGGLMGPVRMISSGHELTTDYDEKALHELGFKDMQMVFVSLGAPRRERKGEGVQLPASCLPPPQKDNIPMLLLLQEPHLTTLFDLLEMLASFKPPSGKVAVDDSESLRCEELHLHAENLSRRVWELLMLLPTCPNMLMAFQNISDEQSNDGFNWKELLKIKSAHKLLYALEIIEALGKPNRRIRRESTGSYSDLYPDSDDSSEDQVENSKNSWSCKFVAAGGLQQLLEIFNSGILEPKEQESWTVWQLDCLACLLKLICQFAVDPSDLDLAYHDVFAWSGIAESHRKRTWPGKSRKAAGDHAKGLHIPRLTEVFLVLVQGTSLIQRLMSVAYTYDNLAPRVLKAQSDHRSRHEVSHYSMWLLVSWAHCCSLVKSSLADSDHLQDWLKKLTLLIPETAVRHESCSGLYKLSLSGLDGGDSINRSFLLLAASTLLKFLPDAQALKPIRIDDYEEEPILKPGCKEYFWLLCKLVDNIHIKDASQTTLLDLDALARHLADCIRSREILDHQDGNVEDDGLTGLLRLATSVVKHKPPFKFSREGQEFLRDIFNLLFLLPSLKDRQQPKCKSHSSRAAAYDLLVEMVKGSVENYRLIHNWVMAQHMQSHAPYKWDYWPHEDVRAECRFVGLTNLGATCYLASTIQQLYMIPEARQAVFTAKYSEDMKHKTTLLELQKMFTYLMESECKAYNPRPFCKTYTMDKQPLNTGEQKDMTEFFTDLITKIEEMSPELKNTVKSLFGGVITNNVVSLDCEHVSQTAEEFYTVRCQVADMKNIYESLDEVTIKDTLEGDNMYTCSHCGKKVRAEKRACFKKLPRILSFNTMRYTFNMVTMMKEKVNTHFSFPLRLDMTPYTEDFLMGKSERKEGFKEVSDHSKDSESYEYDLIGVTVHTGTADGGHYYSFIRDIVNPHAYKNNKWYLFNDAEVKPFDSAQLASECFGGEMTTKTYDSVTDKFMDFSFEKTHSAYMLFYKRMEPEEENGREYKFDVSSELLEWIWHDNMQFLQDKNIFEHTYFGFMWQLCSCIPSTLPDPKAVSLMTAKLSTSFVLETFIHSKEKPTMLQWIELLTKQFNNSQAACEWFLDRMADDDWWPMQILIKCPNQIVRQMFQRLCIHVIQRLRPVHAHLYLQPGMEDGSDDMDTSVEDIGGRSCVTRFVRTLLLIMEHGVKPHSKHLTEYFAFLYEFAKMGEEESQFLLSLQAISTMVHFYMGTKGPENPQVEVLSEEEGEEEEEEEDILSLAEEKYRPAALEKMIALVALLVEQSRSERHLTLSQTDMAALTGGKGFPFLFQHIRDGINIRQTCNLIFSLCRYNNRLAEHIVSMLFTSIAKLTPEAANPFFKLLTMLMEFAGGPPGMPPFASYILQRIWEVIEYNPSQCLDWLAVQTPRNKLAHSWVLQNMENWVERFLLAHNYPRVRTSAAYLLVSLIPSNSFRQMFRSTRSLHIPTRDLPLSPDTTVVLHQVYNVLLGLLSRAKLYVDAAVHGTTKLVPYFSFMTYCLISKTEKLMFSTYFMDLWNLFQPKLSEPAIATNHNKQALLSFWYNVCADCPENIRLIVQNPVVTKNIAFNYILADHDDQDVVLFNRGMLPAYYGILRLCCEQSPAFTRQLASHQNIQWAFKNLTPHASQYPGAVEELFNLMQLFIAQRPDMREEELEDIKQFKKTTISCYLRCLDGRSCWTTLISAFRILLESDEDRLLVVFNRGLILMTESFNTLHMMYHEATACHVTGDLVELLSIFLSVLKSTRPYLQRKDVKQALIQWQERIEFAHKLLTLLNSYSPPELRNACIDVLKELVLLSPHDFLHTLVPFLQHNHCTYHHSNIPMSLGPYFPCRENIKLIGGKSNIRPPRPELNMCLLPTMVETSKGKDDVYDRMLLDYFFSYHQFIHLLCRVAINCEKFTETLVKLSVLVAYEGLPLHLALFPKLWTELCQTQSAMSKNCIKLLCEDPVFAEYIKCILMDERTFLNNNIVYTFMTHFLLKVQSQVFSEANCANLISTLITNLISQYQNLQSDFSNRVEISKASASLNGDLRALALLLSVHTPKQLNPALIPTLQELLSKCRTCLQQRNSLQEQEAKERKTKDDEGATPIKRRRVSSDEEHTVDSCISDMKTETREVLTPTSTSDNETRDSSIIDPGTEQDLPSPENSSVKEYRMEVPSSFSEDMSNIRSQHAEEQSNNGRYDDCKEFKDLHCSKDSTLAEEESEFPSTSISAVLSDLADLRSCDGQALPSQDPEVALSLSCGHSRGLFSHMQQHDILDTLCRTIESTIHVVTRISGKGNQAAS
Outline: (§1)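 HEK293T lysate (495 µg per sample, in Tris/CHAPS/IGEPAL buffer with protease inhibitors) was exposed in triplicate for 3 h to fragment at 200 µM or to vehicle, then to Biotin-Ahx-Ub-VS at 0.5 µM final for 1 h. Labelled DUBs were enriched on NeutrAvidin, digested with LysC and trypsin, and analysed by diaPASEF LC-MS/MS. Spectronaut label-free quantities were normalised to the global median, and values are average log2 ratios of fragment over vehicle from an unpaired t-test. Only proteins with ≥2 unique peptides were used.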

USP36 = target: T1, USP36 (UniProt Q9P275)
T1 sequence (whole entry): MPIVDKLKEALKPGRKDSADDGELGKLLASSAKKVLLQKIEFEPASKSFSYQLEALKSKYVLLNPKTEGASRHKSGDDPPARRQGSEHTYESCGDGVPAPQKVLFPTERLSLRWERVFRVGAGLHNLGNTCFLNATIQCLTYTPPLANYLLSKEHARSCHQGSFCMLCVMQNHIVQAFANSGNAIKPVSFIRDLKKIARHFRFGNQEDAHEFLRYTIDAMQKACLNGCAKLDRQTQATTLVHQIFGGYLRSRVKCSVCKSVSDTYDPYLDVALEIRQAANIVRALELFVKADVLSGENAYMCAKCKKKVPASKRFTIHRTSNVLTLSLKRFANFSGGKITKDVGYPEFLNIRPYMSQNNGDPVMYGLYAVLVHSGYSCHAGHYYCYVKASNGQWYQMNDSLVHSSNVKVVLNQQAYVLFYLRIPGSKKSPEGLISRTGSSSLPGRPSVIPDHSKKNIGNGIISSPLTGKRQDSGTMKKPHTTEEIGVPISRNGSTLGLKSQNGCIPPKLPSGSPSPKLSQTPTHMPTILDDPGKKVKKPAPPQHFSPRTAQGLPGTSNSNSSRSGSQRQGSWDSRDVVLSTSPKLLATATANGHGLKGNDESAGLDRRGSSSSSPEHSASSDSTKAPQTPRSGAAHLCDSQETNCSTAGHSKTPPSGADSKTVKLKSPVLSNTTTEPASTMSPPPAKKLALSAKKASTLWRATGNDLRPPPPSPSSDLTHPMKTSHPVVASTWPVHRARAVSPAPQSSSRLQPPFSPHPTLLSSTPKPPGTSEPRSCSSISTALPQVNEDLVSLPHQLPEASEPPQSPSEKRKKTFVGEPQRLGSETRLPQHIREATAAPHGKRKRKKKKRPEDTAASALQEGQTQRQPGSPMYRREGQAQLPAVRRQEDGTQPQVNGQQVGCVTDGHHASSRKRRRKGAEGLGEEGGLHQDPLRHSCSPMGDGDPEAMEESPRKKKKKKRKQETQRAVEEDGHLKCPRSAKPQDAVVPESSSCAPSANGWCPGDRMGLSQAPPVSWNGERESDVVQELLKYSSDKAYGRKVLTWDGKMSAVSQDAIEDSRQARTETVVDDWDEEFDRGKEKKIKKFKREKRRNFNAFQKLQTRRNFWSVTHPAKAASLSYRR
Outline: as §1

USP38 = target: T2, USP38 (UniProt Q8NB14)
T2 sequence (whole entry): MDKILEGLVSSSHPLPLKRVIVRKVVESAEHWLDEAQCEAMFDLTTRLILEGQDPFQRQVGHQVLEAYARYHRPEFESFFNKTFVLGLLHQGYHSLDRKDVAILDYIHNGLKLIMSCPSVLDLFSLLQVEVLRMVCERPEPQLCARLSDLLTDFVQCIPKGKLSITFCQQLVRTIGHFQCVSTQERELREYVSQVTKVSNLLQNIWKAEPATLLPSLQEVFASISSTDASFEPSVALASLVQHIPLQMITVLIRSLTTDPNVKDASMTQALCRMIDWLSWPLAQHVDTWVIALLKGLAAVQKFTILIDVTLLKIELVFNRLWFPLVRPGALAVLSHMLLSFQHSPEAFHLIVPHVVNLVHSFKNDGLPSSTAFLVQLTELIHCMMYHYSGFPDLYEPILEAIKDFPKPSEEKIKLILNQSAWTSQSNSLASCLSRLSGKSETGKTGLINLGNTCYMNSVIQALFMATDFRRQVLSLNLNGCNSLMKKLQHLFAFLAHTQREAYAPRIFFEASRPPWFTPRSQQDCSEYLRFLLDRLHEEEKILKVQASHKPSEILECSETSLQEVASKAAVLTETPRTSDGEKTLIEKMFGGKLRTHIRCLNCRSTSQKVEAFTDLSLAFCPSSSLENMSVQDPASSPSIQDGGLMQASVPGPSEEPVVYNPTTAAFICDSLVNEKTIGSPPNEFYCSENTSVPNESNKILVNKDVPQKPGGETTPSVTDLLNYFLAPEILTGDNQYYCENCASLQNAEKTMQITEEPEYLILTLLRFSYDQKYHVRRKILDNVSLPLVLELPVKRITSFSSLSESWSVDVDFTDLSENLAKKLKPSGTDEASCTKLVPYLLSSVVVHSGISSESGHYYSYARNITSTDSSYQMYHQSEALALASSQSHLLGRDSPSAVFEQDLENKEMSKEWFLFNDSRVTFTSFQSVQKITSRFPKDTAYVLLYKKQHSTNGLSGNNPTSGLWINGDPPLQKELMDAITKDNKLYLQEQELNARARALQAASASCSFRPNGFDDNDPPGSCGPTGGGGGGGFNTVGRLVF
Outline: as §1

USP39 = target: T3, USP39 (UniProt Q53GS9)
T3 sequence (whole entry): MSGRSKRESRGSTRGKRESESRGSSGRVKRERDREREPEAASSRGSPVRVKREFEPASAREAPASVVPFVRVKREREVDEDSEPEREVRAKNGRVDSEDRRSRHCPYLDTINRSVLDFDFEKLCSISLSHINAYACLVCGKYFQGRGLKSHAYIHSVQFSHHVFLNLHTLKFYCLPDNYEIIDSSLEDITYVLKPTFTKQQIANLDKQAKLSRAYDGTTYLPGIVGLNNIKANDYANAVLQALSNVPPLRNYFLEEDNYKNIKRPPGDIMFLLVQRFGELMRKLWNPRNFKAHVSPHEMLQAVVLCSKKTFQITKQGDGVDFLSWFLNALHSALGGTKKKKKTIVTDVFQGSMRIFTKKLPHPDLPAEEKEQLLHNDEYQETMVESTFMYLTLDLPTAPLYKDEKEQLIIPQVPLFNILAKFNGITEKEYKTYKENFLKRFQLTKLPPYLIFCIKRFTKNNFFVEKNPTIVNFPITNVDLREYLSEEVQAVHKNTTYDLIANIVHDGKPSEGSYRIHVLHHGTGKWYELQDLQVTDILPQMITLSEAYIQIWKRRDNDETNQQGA
Outline: as §1

USP4 = target: T4, USP4 (UniProt Q13107)
T4 sequence (whole entry): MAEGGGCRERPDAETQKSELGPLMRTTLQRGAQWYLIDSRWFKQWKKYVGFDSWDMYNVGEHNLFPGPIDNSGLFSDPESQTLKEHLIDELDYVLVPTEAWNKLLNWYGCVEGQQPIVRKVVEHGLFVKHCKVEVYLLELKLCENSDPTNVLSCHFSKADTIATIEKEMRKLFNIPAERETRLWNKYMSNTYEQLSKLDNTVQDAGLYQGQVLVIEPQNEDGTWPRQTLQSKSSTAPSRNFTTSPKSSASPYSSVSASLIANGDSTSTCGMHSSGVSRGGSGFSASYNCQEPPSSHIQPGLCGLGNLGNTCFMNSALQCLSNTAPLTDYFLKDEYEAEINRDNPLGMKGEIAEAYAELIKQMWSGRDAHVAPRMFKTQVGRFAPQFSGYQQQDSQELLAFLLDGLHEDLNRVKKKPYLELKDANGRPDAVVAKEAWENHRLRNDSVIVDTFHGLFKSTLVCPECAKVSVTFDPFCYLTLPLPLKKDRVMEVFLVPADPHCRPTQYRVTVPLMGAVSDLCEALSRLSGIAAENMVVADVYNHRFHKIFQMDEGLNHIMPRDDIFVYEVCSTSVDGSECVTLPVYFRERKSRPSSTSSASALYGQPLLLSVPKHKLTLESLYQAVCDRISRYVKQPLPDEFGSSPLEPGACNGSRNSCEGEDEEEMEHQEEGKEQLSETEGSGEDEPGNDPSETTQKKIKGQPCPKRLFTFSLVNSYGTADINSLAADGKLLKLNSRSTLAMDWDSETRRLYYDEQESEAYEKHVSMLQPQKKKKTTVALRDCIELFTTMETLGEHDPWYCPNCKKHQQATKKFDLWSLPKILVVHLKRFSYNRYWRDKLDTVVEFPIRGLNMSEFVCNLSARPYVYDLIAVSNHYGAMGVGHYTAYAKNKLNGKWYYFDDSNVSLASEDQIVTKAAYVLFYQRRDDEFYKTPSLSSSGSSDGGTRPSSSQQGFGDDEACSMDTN
Outline: as §1

Measured: log2 ratio of Biotin-Ahx-Ub-VS probe labelling

O=C(CCl)N1CCC(C(=O)N2CCCCCC2)CC1
inactive: USP34 -0.0554 | USP36 -0.258 | USP38 -0.135 | USP39 -0.143 | USP4 0.128
